PNC assembly inh: inhibitors of perinucleolar compartment assembly. PC3M PTB-GFP, PNC prevalence imaging, 16 h; hits give low values. activity change (PNC), negative = inhibition, % at 10 µM. actives 3.1% (n = 140,000);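 active means readout at or below -70, meaning at least 70% loss of cells showing the perinucleolar compartment, a nuclear body marking cancer cells; inconclusive means readout between -30 and a set limit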;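 further: plate controls were DMSO wells for no effect and camptothecin positive control wells for full effect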
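Read-out is percentage of cells bearing a perinucleolar compartment, from automated 20x imaging of fixed, Hoechst-stained PC3M PTB-GFP cells. Cells were seeded 4 h, then exposed 16 h to compound (23 nl of library stock) in duplicate plates.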
Lamin A splicing: changes lamin A minigene splicing in HeLa cells; Potency, µM (doses to about 46.1 µM), without a hit: top-dose ratio change, negative = inhibition, hits mostly inhibitors; HeLa LMNA splicing GFP/RFP minigene ratio, 48 h; actives 0.01% (n = 200,000); AID 1487; active means well fitted inhibition curve with a large enough effect in the signal ratio, with a control signal flat, not every such curve was filed as active; inconclusive means small, poorly fitted or top-dose-only effect, or effect the other way, or a change in a side signal; the % refers to the signal ratio; further: potency means the concentration at half of the fitted maximal effect
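S3 HeLa stable clones carrying a lamin A-EGFP splicing minigene plus DsRed2 were seeded at 600 cells/well in Opti-MEM with 2% FBS, pin-dosed and incubated 48 h at 37°C. Acumen cytometry (488 nm) gave the GFP/RFP total-intensity ratio.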
IMPase inh: IMPase inhibition in cells. AID 901. P97697. inhibition (IP1 accumulation), % at 46.1 µM. 120,000 tested, under 10 active. CHO-M1 cells, IP1 accumulation, HTRF TR-FRET ratio; active means well fitted curve in the direction sought with a large enough effect in the signal ratio, not every such curve was filed as active; inconclusive means small, poorly fitted or top-dose-only effect, or a change in a side signal; inactive means no such curve, though single readings can be large or run the other way; the % refers to the signal ratio;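 further: cells stimulated with carbachol in lithium chloride buffer; plate controls were DMSO basal wells for no effect and reference inhibitor wells for full effect; higher means more IMPase inhibition seen as more IP1 and lower FRET ratio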
Target sequence (P97697 whole entry, looked up): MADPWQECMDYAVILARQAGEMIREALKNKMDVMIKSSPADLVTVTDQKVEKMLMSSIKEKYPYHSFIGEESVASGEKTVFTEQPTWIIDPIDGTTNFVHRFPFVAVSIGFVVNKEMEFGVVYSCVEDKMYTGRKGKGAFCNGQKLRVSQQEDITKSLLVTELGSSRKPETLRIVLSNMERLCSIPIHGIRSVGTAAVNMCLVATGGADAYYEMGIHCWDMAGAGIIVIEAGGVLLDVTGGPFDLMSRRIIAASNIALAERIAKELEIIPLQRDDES
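Cellular IMPase inhibition is scored as a rise in cytosolic IP1, detected by competitive TR-FRET between d2-labelled IP1 and a europium anti-IP1 antibody. M1-expressing CHO cells were stimulated with carbachol for 30 min at 37C, with lithium (50 mM LiCl) present in the buffer.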
HPGD block: HPGD (human) dehydrogenase inhibition; Potency, µM, for inactives: at the top dose activity change, negative = inhibition, hits mostly inhibitors; purified HPGD, NADH fluorescence kinetic, PGE2 substrate; P15428; actives 4.3% (n = 150,000); further: potency means the concentration at half of the fitted maximal effect
Target sequence (P15428 whole entry, looked up): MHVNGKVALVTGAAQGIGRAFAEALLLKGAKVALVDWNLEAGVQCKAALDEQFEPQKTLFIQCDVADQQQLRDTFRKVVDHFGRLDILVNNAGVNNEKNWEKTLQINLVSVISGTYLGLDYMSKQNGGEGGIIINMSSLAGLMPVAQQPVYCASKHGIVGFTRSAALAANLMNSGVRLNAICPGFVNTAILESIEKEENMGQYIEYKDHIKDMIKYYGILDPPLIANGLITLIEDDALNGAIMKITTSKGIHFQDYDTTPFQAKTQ
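NADH formation kinetics: reaction with 30 uM PGE2 and 1 mM NAD+ (final), 20 nM enzyme, Tris-HCl pH 8 with Tween 20, after 15 min compound preincubation at room temperature. Fluorescence change, last versus first of five reads.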
ALDH1A1 inh: inhibitors of human aldehyde dehydrogenase 1A1. AID 1030. Purified ALDH1A1, NADH fluorescence, propionaldehyde substrate. Potency, µM (doses to about 75.3 µM), inactives show top-dose activity, negative = inhibition, most hits filed as inhibitors. actives 7.3% (n = 220,000). P00352;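 further: potency means the concentration at half of the fitted maximal effect; plate controls were no enzyme wells and a reference inhibitor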
KinaseGlo FLuc: counter-screen: inhibitors of Kinase-Glo firefly luciferase | Kinase-Glo luciferase, ATP luminescence, 8 min | actives 0.28% (n = 200,000) | Potency, µM (titrated, usually from 38.3 µM), without a hit: at the highest dose activity change, negative = inhibition, usual class: inhibitors | Q27757 | AID 1379; active means well fitted inhibition curve with a large enough effect; inconclusive means small, poorly fitted or top-dose-only effect; further: potency means the concentration at half of the fitted maximal effect; nearly all actives have a fitted effect of over 60% in size
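Luminescence was the read-out, taken after 8-minute incubation at ambient temperature. Luciferase turned over luciferin with 10 uM ATP in imidazole pH 7.2 buffer containing KCl, MgCl2, Tween 20 and BSA.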
Numbers without * were called inactive; ? = inconclusive; nt = not tested or not shown; [ ] = remark or other dose. Hits are enriched below; roughly 10% of the tested compounds scored in any of these assays. Unless noted, the call rests on the fitted dose curve; in most records, active means well fitted inhibition curve with a large enough effect (not every such curve was filed as active); inconclusive means small, poorly fitted or top-dose-only effect, or another doubt; inactive means no such curve, though single readings can be large or run the other way. Unless noted, on the % scale 0 is the no-effect control and ±100 the full control effect.

SMILES	PNC assembly inh	Lamin A splicing	IMPase inh	HPGD block	ALDH1A1 inh	KinaseGlo FLuc
COc1ccc(NC(=O)COC(=O)CCCc2c[nH]c3ccccc23)cc1	-24	-1%	5	-24%	8.9µM*	-4%
CC(Sc1nc2ccccc2[nH]1)C(=O)O (centres undefined)	29	8%	8	-10%	-6%	-2%
Cc1ccc(Cl)cc1Nc1nc(-c2sc(NC(=O)c3ccccc3)nc2C)cs1	-14	5%	-5	?	20µM*	-10%
COC(=O)N1CCC2(CCN(Cc3ccc(C#N)cc3)CC2)CC1	nt	nt	nt	-16%	?	-13%
NS(=O)(=O)c1ccc(NC(=S)NCc2ccccc2Cl)cc1	-21	-5%	-12	-18%	25µM*	1%
CCCCS(=O)(=O)N1C2=NC(C(=O)OC)=C(C(=O)OC)[C@@H]3Nc4ccccc4[C@]23C[C@H]1C(=O)OC	nt	?	nt	-8%	6%[13.5 µM]	-6%[7.66 µM]
CC1(C(=O)NC2CCCC2)CCC(=O)N1Cc1ccccc1Cl (centres undefined)	-88*	6%	1	-6%	1%	-2%
COc1ccc(-n2c(NN)nc3sc4c(c3c2=O)CCCC4)cc1	nt	?	nt	nt	?	0%
CCn1c(/C=C/c2c[nH]c3ccccc23)nc2ccccc2c1=O	nt	26%[46 µM]	nt	nt	-11%	1%
CC1CCCN(C(=O)c2ccc3c(=O)n(Cc4ccc5c(c4)OCO5)c(=S)[nH]c3c2)C1 (centres undefined)	6	?	9	5µM*	10µM*	0%
C/C(=N\NC(=O)c1ccccc1)c1cccc(Br)c1	nt	1%[46 µM]	nt	nt	12%	0%
O=c1c2c(ncn2C2CCCC2)n(Cc2ccccc2)c(=O)n1CCOc1ccccc1	-27	?	16	-19%	11%	-2%
O=C(COc1ccccc1)NN1C(=O)CSC1=S	nt	10%[9.22 µM]	nt	nt	0%	0%
CCCCC(=O)NC(=S)NNC(=O)CC#N	-29	8%	-10	-21%	22µM*	0%
COc1ccc(-n2nnc3c(SCC(=O)NCc4ccco4)ncnc32)cc1	2	?	0	28µM*	?	-12%
O=C(CCl)Nc1ccccc1C(=O)c1ccccc1	nt	0%[46 µM]	nt	nt	25µM*	-1%
CCS(=O)(=O)N1CCCC(C(=O)NCc2ccc3c(c2)OCO3)C1 (centres undefined)	103	-1%[0.0737 µM]	-1	-5%	6%	4%
Cn1ccnc1Sc1nc2ccccc2nc1NS(=O)(=O)c1ccccc1	1	-13%	-30	22µM*	-3%	2%
COc1ccc2nc(NC(=O)c3ccoc3C)sc2c1	21	-4%	4	?	?	3.2µM*
COc1cc(OC)c2c(c1Cl)O[C@@]1(C2=O)[C@H](C)CC(=O)C[C@@H]1OC	nt	8%	-1[20.6 µM]	-28%	?	-2%[17.1 µM]
CN(C)CCCN(C(=O)CCc1ccccc1)c1nc2c(F)cccc2s1	?	?	nt	-7%	-2%	-3%
COc1ccc2nc(SCC(=O)N3CCN(c4ccc(F)cc4)CC3)c(C#N)cc2c1	16	-3%	-1	-6%	7.9µM*	8%
CCCCCn1c(=O)[nH]c2cc(C(=O)NCc3ccccn3)ccc2c1=O	nt	-12%[46 µM]	nt	nt	13µM*	-4%
CN1CCC2(CC1)CCN(C(=O)c1cc(C(F)(F)F)cc(C(F)(F)F)c1)CC2	nt	nt	nt	-9%	6%	1%
CC1(C)S[C@@H]2[C@H](NC(=O)COc3ccccc3)C(=O)N2[C@H]1C(=O)O (tested in a mixture with another compound)	nt	?	3[20.6 µM]	-11%	18%[20.9 µM]	0%[17.1 µM]
Cc1ccccc1CSCC(=O)NC(=O)NCc1ccco1	-95*	5%	4	-29%	25µM*	1%
Cc1ccc(S(=O)(=O)NC(=O)Nc2ccc(F)cc2)cc1	?	3%	-8	-9%	-1%	2%
CCn1nc(C)c(NC(=O)/C=C/c2cnn(C)c2)c1C	-29	-2%	0	2%	-2%	0%
O=C(CCN1C(=O)C2C3C=CC(C3)C2C1=O)NCCc1ccccc1 (centres undefined)	-93*	-5%	2	-10%	?	-1%

Screening data as filed in PubChem.
